# miR-21 reporter: qHTS Assay for Modulators of miRNAs and/orActivators of miR-21; HeLa miR-21 FLuc reporter, luciferase, 48 h; Potency, µM (series often up to 38.3 µM), hits mostly activators; 340,000 tested, under 10 active; AID 2288, 2010;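 note: miR-21 action dims this reporter so a rising signal means less miR-21 action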
#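 Using DMEM plus 10% FBS, HeLa miR-21-FLuc cells are incubated with test compounds (final up to about 40uM) for 48 hours; firefly luciferase signal is then imaged following reagent-mediated lysis.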
# GALK inh: qHTS Assay for Inhibitors of Human Galactokinase (GALK) | P51570 | Purified GALK, Kinase-Glo residual ATP luminescence | Potency, µM (top dose mostly 57.5 µM), most hits filed as inhibitors | hit rate 0.007% among 270,000
# Target sequence (P51570 whole entry, looked up): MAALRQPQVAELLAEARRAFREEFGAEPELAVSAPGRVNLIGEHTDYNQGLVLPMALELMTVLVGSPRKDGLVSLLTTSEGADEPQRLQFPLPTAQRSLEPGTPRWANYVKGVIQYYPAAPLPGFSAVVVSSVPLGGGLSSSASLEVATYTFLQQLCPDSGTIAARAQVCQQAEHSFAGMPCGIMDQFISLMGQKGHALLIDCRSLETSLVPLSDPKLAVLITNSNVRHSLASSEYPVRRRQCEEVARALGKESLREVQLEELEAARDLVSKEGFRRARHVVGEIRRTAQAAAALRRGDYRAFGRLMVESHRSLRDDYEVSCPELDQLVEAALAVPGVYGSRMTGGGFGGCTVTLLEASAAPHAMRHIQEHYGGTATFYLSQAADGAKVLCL
#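 5 nM enzyme, 35 uM ATP, 100 uM galactose, 20 mM HEPES pH8.0, 5 mM MgCl2; 1 h RT; residual ATP by Kinase-Glo Plus luminescence, qHTS format.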
# Giardia kill: Small Molecules that selectively kill Giardia lamblia: qHTS | Giardia lamblia trophozoite viability | activity change, % at 7.66 µM, hits read low | hit rate 0.15% among 340,000 | AID 540267, 2011; in the data active = activity change below about -80%; inconclusive = between about -30% and that limit;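 note: parasites exposed to compound for two days anaerobically before the ATP read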
#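 Giardia lamblia trophozoites (100 cells/well) were incubated with compounds for 48 h at 37 deg C under anaerobic conditions. Viability was read as ATP content by one-step luminescence after 15-30 min at room temperature.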
# uPA generation: qHTS for Inhibitors of Cell Surface uPA Generation | cell surface uPA generation assay, qHTS | Potency, µM (titrated, usually from 38.3 µM), most hits filed as inhibitors | hit rate 0.31% among 330,000; active = well fitted inhibition curve with a large enough effect; inconclusive = small, poorly fitted or top-dose-only effect; inactive = no such curve, though single readings can be large or run the other way; tested in mouse RAW 264.7 cells; note: nearly all actives have a fitted effect of over 55% in size
# B2AR arrestin: qHTS assay of beta-arrestin-biased ligands of beta2-adrenergic receptor; Beta-2 adrenergic receptor (Homo sapiens), P07550; beta-arrestin recruitment to beta2AR, cell-based reporter; Potency, µM (highest dose often 46.1 µM), hits mostly activators; hit rate 0.02% among 330,000; note: nearly all actives have a fitted effect of over 65% in size
# FBPA coupling cs: qHTS Assay for Inhibitors of Fructose-1,6-bisphosphate Aldolase from Giardia Lamblia: Coupling assay counterscreen. activity change, negative = inhibition, % at 58.2 µM, hits read low. coupling enzyme system counterscreen, AmpLite Red fluorescence. hit rate 0.67% among 290,000. AID 2472, 2010; in the data active = activity change below about -30%
#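 Counterscreen lacking aldolase: glyceraldehyde-3-phosphate coupling-enzyme reagent preincubated 10 min at RT with compound (at 57.5 uM final), then substrate/coupling system with AmpLite Red added; fluorescence read at 525/598 nm after 20 min RT.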
# Hits are given with their value; - = inactive; ? = inconclusive; . = no result given. A selection: hits, their analogues and other compounds. The true share with any hit is near 0.92%. Unless noted, calls come from the whole dose curve; as a rule, active = well fitted curve in the direction sought with a large enough effect; inconclusive = small, poorly fitted or top-dose-only effect, or another doubt; inactive = no such curve, though single readings can be large; an effect the other way counts as inactive or inconclusive.
SMILES,miR-21 reporter,GALK inh,Giardia kill,uPA generation,B2AR arrestin,FBPA coupling cs
CCOC(=O)c1ccc(NC(=O)CCc2c(C)nc3c(c(C)nn3C)c2C)cc1,-,.,.,.,.,.
COc1ccccc1/C=N/NC(=O)CSc1cc(C)nc2ccccc12,-,-,-,-,-,-
Cc1ccc(C)c(N=Cc2cc3c(cc2[N+](=O)[O-])OCO3)c1,-,-,-,-,-,-40
O=c1c(-c2ccc(O)cc2)coc2cc(OC3OC(CO)C(O)C(O)C3O)cc(O)c12 (stereo unspecified),-,.,-,4.5µM,-,-
O=c1c(-c2ccc3c(c2)OCCO3)coc2cc(O)cc(O)c12,-,-,-,-,-,-
COc1cccc(NC2=C(NCCO)C(=O)c3ccccc3C2=O)c1,-,-,-,-,-,-30
Cc1ccc(N2CCN(S(=O)(=O)c3ccc4oc(=O)c5ncn(C)c5c4c3)CC2)c(C)c1,-,.,.,.,.,.
CC(=O)O[C@@H]1C(CO[Si](C)(C)C(C)(C)C)=C(Br)C(=O)[C@@H]2O[C@]12C,.,.,.,.,.,-
O=S(=O)(Nc1cccc2cccnc12)c1cccs1,.,.,-,.,.,.
Cn1cccc1C1C(C#N)=C(N)OC2=C1C(=O)CCC2 (stereo unspecified),-,-,-,-,-,-34
Cc1cccc(Nc2ncc(NC(=O)c3cccc(F)c3)c(Nc3cccc(C)c3)n2)c1,-,.,.,.,.,.
Cc1ccc(C)c2[nH]c(=O)c(CN(Cc3nnnn3C3CCCCC3)CC3CCCO3)cc12 (stereo unspecified),-,-,-,-,-,-37
COc1cc(-c2noc(C)c2C#CCO)cc(OC)c1OC,-,.,-,-,-,-
CC(C)(C)NC(=O)COC(=O)c1cc(F)c(F)cc1Cl,-,-,-,-,-,-61
Cc1ccc2c(c1)Oc1ccc(NC(=O)CCCl)cc1C(=O)N2,-,-,-,8.9µM,-,-
COc1ccc(CNc2nc(-c3ccc(C(=O)N(C)C)cc3)nc3ccccc23)c(OC)c1,.,.,.,.,.,-
N#Cc1c(C(F)(F)F)cc(C2CC2)nc1N1CCCC1,-,-,-,-,-,-34
COC(=O)c1ccc(OC)c(CN2CCCN(Cc3ccc(F)cc3)S2(=O)=O)c1,-,-,-,-,-,-31
CCCCn1c(=O)c2oc3ccccc3c2n(CC(=O)Nc2ccc(CC)cc2)c1=O,-,.,.,.,.,.
COc1cc(O)c2c(=O)c(-c3ccc(O[C@@H]4O[C@H](CO)[C@@H](O)[C@H](O)[C@H]4O)cc3)coc2c1,-,.,-,-,-,-
C=Cc1ccc(CN2C(=O)N(c3cccc(Cl)c3)S(=O)(=O)c3ccccc32)cc1,-,.,.,.,.,.
COc1ccccc1/C=N/NC(=O)c1c(-c2ccccc2)noc1C,-,-,-,-,-,-34
CC(C)(C)c1cccc(S(=O)(=O)N2CCN(c3nc(-c4cccs4)nc4ccccc34)CC2)c1,.,.,-,.,.,.
Cn1cccc1/C=C1\SC(=Nc2ccc(O)cc2)NC1=O,-,-,-,?,-,-
COc1ccccc1/C=N/NC(=O)CC(=O)NCc1ccccc1,-,-,-,-,-,-54
SMILES,miR-21 reporter,GALK inh,Giardia kill,uPA generation,B2AR arrestin,FBPA coupling cs
Cn1cccc1/C=C1\SC(=Nc2ccccc2)NC1=O,-,-,-,1.4µM,-,-
CC[C@H](C)[C@H](NC(=O)[C@H](Cc1ccccc1)NC(=O)[C@H](C)NC(=O)[C@H](CC(=O)O)NC(=O)[C@H](CCCCN)NC(=O)[C@H](CO)NC(=O)[C@@H]1CCCN1C(=O)[C@@H]1CCC(=O)N1)C(=O)NCC(=O)N[C@@H](CC(C)C)C(=O)N[C@@H](CCSC)C(N)=O,.,.,.,.,.,-
Cc1cc(C(F)(F)F)c(C#N)c(N2CCOCC2)n1,-,-,-,-,-,-
CCCC(=O)Nc1ccc2c(c1)C(=O)NC2=O,-,-,-,-,-,-
COc1ccc(NC2=C(NCCO)C(=O)c3ccccc3C2=O)cc1,-,-,-,-,-,-43
COc1ccccc1CNc1ccc(N2CCCCC2)cc1,-,-,-,-,-,-
COc1ccccc1/C=N/NC(=O)CO,-,-,-,-,-,-
Cc1scc(C(=O)N/N=C/c2ccco2)c1C,-,-,-,-,-,-
O=c1c(-c2ccc(O)cc2)coc2cc(O[C@@H]3O[C@H](CO)[C@H](O)[C@H](O)[C@H]3O)ccc12,.,.,.,.,.,-
Cc1ccc(S(=O)(=O)n2cc(C=O)c3ccccc32)cc1,-,-,-,-,-,-
CCC[C@H](NC(=O)[C@H](Cc1ccc(O[S+](=O)([O-])O)cc1)NC(=O)OC(C)(C)C)C(=O)NCC(=O)N[C@@H](Cc1c[nH]c2ccccc12)C(=O)N[C@@H](CCC)C(=O)N[C@@H](CC(=O)OCCc1ccccc1)C(=O)O,.,.,.,.,.,-
O=C1Nc2ccccc2C1Cc1ccc(Br)cc1 (stereo unspecified),-,.,.,.,.,.
Cc1ccc(S(=O)(=O)n2cc(-c3ccccc3)c3ccccc32)cc1,.,.,-,1.1µM,-,.
COc1cc(-c2noc(C)c2C#Cc2ccsc2)cc(OC)c1OC,-,.,?,2µM,-,-
CCc1ccc(NC(=O)Cn2c(=O)n(CCc3ccccc3)c(=O)c3sc4ccccc4c32)cc1,-,.,.,.,.,.
COc1ccccc1/C=N/NC(=O)CSc1ccc2ccccc2n1,-,-,-,-,-,-33
C=C1N(C)c2cc([N+](=O)[O-])c(N)cc2C1(C)C,-,-,-,-,-,-41
CN(C)c1ccc(CC2C(=O)Nc3ccccc32)cc1 (stereo unspecified),-,-,-,-,-,-39
Cc1scc(C(=O)N/N=C/c2ccsc2)c1C,-,.,-,6.3µM,-,-
CCN(CC)c1ccc(NS(=O)(=O)c2ccc(-c3coc(C)n3)cc2)c(C)c1,-,.,.,.,.,.
Cc1cccc(NC2=C(NCCO)C(=O)c3ccccc3C2=O)c1,-,-,-,-,-,-35
COc1ccc(-c2c3c(=O)n(C)c(=O)n(C)c3c3c(-c4ccccc4)nc4ccccc4n23)cc1,-,.,.,.,.,.
O=C(O)c1ccccc1C(=O)Nc1n[nH]c(=S)s1,-,-,-,-,-,-70
COc1ccc(C=O)cc1CN1CCCN(Cc2ccc(Cl)cc2)S1(=O)=O,-,-,-,-,-,-
COc1ccc(CNc2nc(-c3ccc(N(C)C)cc3)nc3ccccc23)c(OC)c1,.,.,.,.,.,-37
CC(C)(C)NC(=S)NNC(=O)c1cccc(Br)c1,-,-,-,-,6.3µM,-
O=c1c(-c2ccccc2)coc2cc(O)cc(O)c12,.,.,.,.,.,-35
COc1ccccc1CNC(=O)CCC1N=C2c3ccccc3N=C(SCC(=O)Nc3ccc(F)cc3)N2C1=O (stereo unspecified),-,.,.,.,.,.

# Screening data from PubChem BioAssay.
